# MITF inh: human MITF inhibition, primary screen. inhibition, % at 2.6 µM. 650,000 compounds, 0.91% hits. O75030. AlphaScreen MITF homodimerization, bead proximity signal; in the data active means inhibition above about 50%;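 further: 0% = vehicle wells with protein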
# Target sequence (O75030 whole entry, looked up): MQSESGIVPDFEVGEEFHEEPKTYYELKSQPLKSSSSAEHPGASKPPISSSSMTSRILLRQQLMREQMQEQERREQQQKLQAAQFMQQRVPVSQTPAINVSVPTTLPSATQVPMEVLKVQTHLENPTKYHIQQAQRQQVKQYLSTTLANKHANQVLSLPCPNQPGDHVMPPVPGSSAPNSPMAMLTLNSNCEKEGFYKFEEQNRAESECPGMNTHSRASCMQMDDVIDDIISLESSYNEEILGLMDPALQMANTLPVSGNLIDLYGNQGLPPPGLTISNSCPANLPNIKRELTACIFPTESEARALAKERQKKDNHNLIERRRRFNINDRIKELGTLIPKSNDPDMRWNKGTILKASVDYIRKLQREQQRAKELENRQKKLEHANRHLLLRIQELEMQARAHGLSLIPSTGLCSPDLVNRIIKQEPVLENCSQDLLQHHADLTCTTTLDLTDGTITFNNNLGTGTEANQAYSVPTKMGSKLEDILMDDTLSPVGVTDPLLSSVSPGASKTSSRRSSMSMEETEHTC
# GPR151 activ: activates the human receptor GPR151. Q8TDV0. PathHunter beta-arrestin GPR151 cells, luminescence. activation, % at 11.2 µM. 650,000 compounds, 1% hits. AID 1508602; in the data active means activation above about 4.9%;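 further: 0% = median of compound wells and 100% = cells with positive control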
# TEAD-YAP block: TEAD-YAP interaction inhibition | HEK-TIYL cells, TEAD-Gal4/YAP UAS-luciferase luminescence | inhibition, % at 9.12 µM | 640,000 compounds, 1.4% hits | AID 1259422; in the data active means inhibition above about 32%;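 further: 0% = median of test compound wells and 100% = reference inhibitor wells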
# FBW7 act: human FBW7 E3 ligase activation, primary screen. AID 1259310. normalized activity (activation), % at 26.1 µM. AlphaScreen FBW7–phospho-cyclin E peptide binding, activator screen. Q969H0. 650,000 compounds, 0.13% hits; in the data active means normalized activity above about 1.9%;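 further: purified mutant Fbw7 with reduced substrate affinity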
# MITF inh conf: human MITF inhibition, confirmation; shares compounds with MITF inh; AlphaScreen MITF homodimerization, biotin/His-MITF beads; inhibition, % at 2.6 µM; 4,700 compounds, 16% hits; AID 1259372;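 active means inhibition above a cutoff derived from the DMSO control wells, cut at about 28% in these data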;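 further: 0% = MITF dimer wells with DMSO only; inhibitors lower the bead chemiluminescence by keeping MITF from dimerizing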
# AS interf DR: AlphaScreen optical interference, dose response counter-screen. shares compounds with MITF inh. AlphaScreen optical interference counterscreen, cell-free. IC50, µM. 480 compounds, 6% hits; call rule not given here
# AS interf ctr: counter-screen: compounds optically interfering with AlphaScreen; 4,700 compounds, 7.6% hits; inhibition, % at 2.6 µM; LysRS AlphaScreen counterscreen, signal interference, triplicate; shares compounds with MITF inh;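 active means inhibition above a cutoff derived from the DMSO control wells, cut at about 30% in these data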
# Active calls of the source: *; . = no result given. Compounds with a hit are over-represented: about 3.4% of the library has one in this group of screens.
SMILES,MITF inh,GPR151 activ,TEAD-YAP block,FBW7 act,MITF inh conf,AS interf ctr,others
CNC(=O)CN1CCN(Cc2nc3ccc(OC)cc3[nH]2)CC1,80*,0,3,0,12,12,
COc1cc(CNC2CCCc3ccccc32)cc(OC)c1O (stereo not given),57*,0,18,0,8,18,
O=C(c1ccc2nc(-c3cccs3)c(-c3cccs3)nc2c1)N1CCOCC1,-7,-1,3,0,.,.,
CCCCN(CC)c1ncnc2sc(C)c(C)c12,51*,0,0,0,10,-2,
O=C(CN1C(=O)c2ccccc2C1=O)Nc1ccccc1-c1nc2ccccc2[nH]1,11,1,-3,0,.,.,
Brc1cc2c(cc1Br)OCCOCCOCCOCCO2,9,0,-6,0,.,.,
COc1cc(C2C3=C(CC(C)(C)CC3=O)OC3=C2C(=O)CC(C)(C)C3)ccc1OCC(=O)OCc1ccccc1,2,0,13,0,.,.,
O=C(CSCc1ccccc1)N1CCC(Cn2cnc3ccccc32)CC1,67*,2,5,0,4,15,
Clc1ccc(-c2cnc3ccc(NCc4ccc5c(c4)OCO5)nn23)cc1,0,-1,-9,1,.,.,
CN(C(=O)CN1C(=O)COc2ccccc21)C1CCCCC1,6,1,9,0,.,.,
Cc1nc(C)c(C(=O)Nc2ccc(Br)cc2)o1,56*,-1,2,0,7,21,
Cc1ccc(Cn2nnc3c(=O)[nH]c(C4CCN(C(=O)C(F)(F)F)CC4)nc32)cc1,75*,0,1,0,5,14,
C=CCc1cc(OC)ccc1OCCNCCCOC,52*,-3,6,0,7,18,
COc1ccc(-n2nc3c(c2NC(=O)c2ccc(Cl)c([N+](=O)[O-])c2)CS(=O)C3)cc1 (stereo not given),16,0,9,0,.,.,
COC(=O)C(N)CSC1CCCCO1 (stereo not given),56*,-1,0,0,9,18,
N#Cc1ccc(Nc2nccc(-c3cncc(N4CCOCC4)c3)n2)cc1,2,4,3,0,.,.,
COc1cccc(CN2CCN(C(=O)c3cccc(OC)c3OC)CC2)c1,54*,0,5,0,9,7,
Fc1cccc(CN2CCN(CC3CC4C=CC3C4)CC2)c1 (stereo not given),71*,0,5,0,-3,-2,
COc1ccc(NC(=O)CSc2nc3ccccc3o2)cc1,-3,3,-55,1,.,.,
O=C(Nc1nc(-c2ccc(F)cc2)cs1)c1cc2cc(Br)cc(Br)c2oc1=O,100*,-1,3,0,2,-9,
CCOC(=O)c1c(C)n(C)c2ccc(OCC(O)CN3CCCCC3)cc12 (stereo not given),54*,2,1,0,-6,1,
Cc1ccc(NC(=O)Nc2ccccc2Cl)cc1NC(=O)Nc1ccccc1Cl,-8,-1,-45,0,.,.,
Cc1nnn(C23CC4CC(CC(CC(=O)Nc5ccc(F)cc5)(C4)C2)C3)n1,75*,0,-8,1,10,9,
COc1ccc(C(=O)N2CCN3C(=O)[C@H](Cc4ccc(Cl)cc4)NC(=O)[C@H]3C2)cc1,-14,-1,-2,0,.,.,
COc1ccccc1N1CCN(C2CCN(C(=O)c3cccc4ccccc34)CC2)CC1,75*,0,9,0,-1,4,
SMILES,MITF inh,GPR151 activ,TEAD-YAP block,FBW7 act,MITF inh conf,AS interf ctr,others
CC(C)NC(=O)c1ccccc1NS(=O)(=O)Cc1ccccc1,14,0,15,1,.,.,
CCOC(=O)c1c(-c2ccccc2)csc1NC(=O)Cn1c(=O)oc2ccccc21,12,0,-1,0,.,.,
CCNc1nccc(-c2ccc3nc(C4COc5ccccc5O4)[nH]c3c2)n1 (stereo not given),15,0,9,1,.,.,
CNCC(=O)Nc1c2c(nc3c1CCC3)CCCC2,61*,0,0,0,-2,-1,
O=C(C1CCN(Cc2ccc(F)cc2)CC1)N1CCN(c2ccccc2)CC1,52*,1,0,0,1,15,
CCN(CC)CCCNC(C)C(=O)Nc1cc(C)on1 (stereo not given),80*,1,4,0,12,16,
Cc1cc(C(C)(C)C)ccc1OCCCNCCN,10,4,1,0,.,.,

# High-throughput results: PubChem, The Scripps Research Institute Molecular Screening Center
